HTR5A ag ctr – counter-screen for OPRM1-OPRD1 agonists: human HTR5A agonism; 0.61% of 340,000 active; AID 504692; activation, % at 9.3 µM; HTR5A agonist assay, luminescence, cell-based; P47898; in the data active = activation mostly above about 9.5%, no sharp cut-off; inactive = mostly below about 7.6%
MOR-DOR inv ag – mu-delta opioid heterodimer inverse agonism; P35372+P41143; cell-based MOR-DOR heterodimer luminescence; inhibition, % at 9.3 µM; 0.21% of 340,000 active; AID 504357; in the data active = inhibition above about 22%, passing the limit was not always enough
Target sequence (P35372 whole entry, looked up): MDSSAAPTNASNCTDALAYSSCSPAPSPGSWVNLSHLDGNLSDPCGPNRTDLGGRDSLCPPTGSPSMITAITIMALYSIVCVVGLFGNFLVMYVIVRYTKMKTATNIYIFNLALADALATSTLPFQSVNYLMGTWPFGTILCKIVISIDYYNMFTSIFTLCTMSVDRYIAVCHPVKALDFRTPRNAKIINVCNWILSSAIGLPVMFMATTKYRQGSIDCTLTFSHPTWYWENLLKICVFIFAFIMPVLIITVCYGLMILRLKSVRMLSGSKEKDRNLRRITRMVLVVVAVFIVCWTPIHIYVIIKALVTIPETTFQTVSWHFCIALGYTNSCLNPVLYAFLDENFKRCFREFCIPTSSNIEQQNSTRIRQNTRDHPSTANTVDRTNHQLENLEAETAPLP
Target sequence (P41143 whole entry, looked up): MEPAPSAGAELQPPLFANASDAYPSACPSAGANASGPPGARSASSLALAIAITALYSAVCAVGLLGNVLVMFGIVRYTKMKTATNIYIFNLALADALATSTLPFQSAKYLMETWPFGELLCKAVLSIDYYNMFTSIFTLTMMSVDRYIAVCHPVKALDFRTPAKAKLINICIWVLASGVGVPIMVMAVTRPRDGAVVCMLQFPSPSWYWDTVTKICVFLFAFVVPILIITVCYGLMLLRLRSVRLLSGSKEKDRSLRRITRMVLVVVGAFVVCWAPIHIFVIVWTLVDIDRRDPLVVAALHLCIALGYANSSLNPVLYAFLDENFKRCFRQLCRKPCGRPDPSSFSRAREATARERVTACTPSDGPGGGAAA
MOR-DOR ag – OPRM1-OPRD1 heterodimerization agonism | cells, luminescence | activation, % at 9.3 µM | 0.3% of 340,000 active
HTR5A inv ctr – counter-screen for OPRM1-OPRD1 inverse agonists: human HTR5A inverse agonism. P47898. HTR5A cell line, luminescence. inhibition, % at 9.3 µM. AID 504634. 0.083% of 340,000 active; in the data active = inhibition mostly above about 23%, no sharp cut-off; inactive = mostly below about 18%
OPRM1-D1 ag cf – OPRM1-OPRD1 heterodimer agonism, confirmation. 45% of 830 active. shares compounds with MOR-DOR ag. activation, % at 9.3 µM. AID 504904. cells, MOR-DOR heterodimerization, luminescence complementation
HTR5A ag counter – activates human HTR5A in OPRM1-OPRD1 agonist counter-screen | shares compounds with MOR-DOR ag | HTR5A agonist counterscreen, cell luminescence | activation, % at 9.3 µM | 8% of 830 active | AID 504905; in the data active = activation above about 17%
Of the large screens only hits and unclear results are named; the others gave an inactive call (follow-up assays come after a bar, where shown). Rows were chosen to be rich in hits. Some 1.1% of all compounds tested hit in one or more screens of this group. Cut-off read from the data, not from the text of the source, unless noted: active = activation above about 18%; inactive = the rest.

O=c1[nH]cnc(O)c1C(c1ccc(Br)cc1)c1c(O)nc[nH]c1=O	none
COc1ccc(CNC(=O)CCCn2nc(C)c3c(C)n(-c4ccc(C)cc4)nc3c2=O)cc1	none
CC[C@@H](C)[C@H](CNC)NC[C@@H](Cc1cccc2ccccc12)NCCc1cccc(C(F)(F)F)c1	MOR-DOR ag 24 | OPRM1-D1 ag cf inactive | HTR5A ag counter inactive
CC(C)=CCN1CCN(CCC2=C(C)CCCC2(C)C)CC1CCO (configuration not stated)	MOR-DOR ag 24 | OPRM1-D1 ag cf inactive | HTR5A ag counter inactive
COc1ccc(C=NNc2nc3ccccc3s2)cc1	none
Cc1[nH]c2ccccc2c1C1=CC(=O)C=CC1=O	none
Cc1cc(C2(c3ccc(O)c(C)c3)C(=O)Nc3ccccc32)ccc1O	MOR-DOR ag 19.9 | OPRM1-D1 ag cf inactive | HTR5A ag counter inactive
CC(C)[C@H](NC(=O)c1ccccc1Cl)C(=O)OCC(=O)NC(=O)NC1CCCC1	none
COc1ccc(/C=N/Nc2cc(C)nc3ccc(Br)cc23)cc1	MOR-DOR ag 21.1 | OPRM1-D1 ag cf inactive | HTR5A ag counter inactive
O=C(CSc1ccccc1)Nc1ccc(-c2nc3ccccc3[nH]2)cc1	MOR-DOR ag 22 | OPRM1-D1 ag cf inactive | HTR5A ag counter inactive
Cc1ccc(NC(=O)CCNS(=O)(=O)c2ccc3[nH]c(=O)oc3c2)cc1N(C)C	none
COc1ccccc1OCC(=O)/C=C1/N(C)c2ccccc2C1(C)C	none
COc1cc2cc3c(N)c(C(=O)Nc4sc(C)c(C)c4C#N)sc3nc2cc1OC	MOR-DOR ag 117.3 | OPRM1-D1 ag cf 22.5 | HTR5A ag counter inactive
CC(=O)OCC(=O)C1CCC2C3CC=C4CC(O)CCC4(C)C3CCC12C (configuration not stated)	none
CCOC(=O)C1(CCOc2ccccc2)CCN(Cc2cc(OC)ccc2OC)CC1	MOR-DOR ag 53 | OPRM1-D1 ag cf inactive | HTR5A ag counter 17
O=C(COC(=O)c1cn(-c2ccccc2)nc1-c1ccc(F)cc1)Nc1ncc(Cl)cc1Cl	none
COc1ccc(/C=C(/C(=O)c2cccs2)N2C=CC=CC2=C(C#N)C#N)cc1	none
O=C(c1ccccn1)N(Cc1cccs1)C1(C(=O)NC2CCCCC2)CCCCC1	MOR-DOR ag 28 | OPRM1-D1 ag cf inactive | HTR5A ag counter inactive
COc1ccc(-c2nn(-c3ccccc3C)cc2CNCc2cccnc2)cc1F	MOR-DOR ag 72 | OPRM1-D1 ag cf 134 | HTR5A ag counter inactive
CCCCC(=O)Nc1ccc(Br)cc1C(=O)O	none
CCOC(=O)C1=C(C)N(CCCC(=O)O)C(=O)NC1c1ccccc1OS(=O)(=O)c1ccc(C)cc1 (configuration not stated)	MOR-DOR ag 62 | OPRM1-D1 ag cf 58 | HTR5A ag counter inactive
COc1ccc(NS(=O)(=O)c2ccc(O)c(NC(=O)c3cc4c(C)nn(-c5ccc(F)cc5)c4s3)c2)cc1	MOR-DOR ag 20 | OPRM1-D1 ag cf 51 | HTR5A ag counter inactive
CC(C)n1ncc2c(C(=O)Nc3cccc(C#N)c3)cc(C3CC3)nc21	MOR-DOR ag 184.3 | OPRM1-D1 ag cf 215.9 | HTR5A ag counter inactive
O=C1C(Nc2ccc(O)cc2)=C/C(=N/S(=O)(=O)c2cccs2)c2ccccc21	MOR-DOR ag 24 | OPRM1-D1 ag cf inactive | HTR5A ag counter inactive
CC(C)Cn1c(N)c(C(=O)COC(=O)c2cccn2C)c(=O)n(C)c1=O	none
O=C(COC(=O)C12CC3CC(CC(Br)(C3)C1)C2)Nc1cccc(S(=O)(=O)N2CCOCC2)c1	none
COc1ccc(-n2cc(CNCc3cccnc3)c(-c3cccc(F)c3)n2)cc1	MOR-DOR ag 55 | OPRM1-D1 ag cf 404 | HTR5A ag counter inactive
O=C(NCCCN1CCCC1=O)c1ccc2c(c1)NC(=O)C(N1CCOCC1)S2 (configuration not stated)	none
COc1cc(SC)ccc1C(=O)Nc1nc2ccccc2[nH]1	none
CN(C)C(CNC(=O)C1CCN(S(=O)(=O)c2ccccc2)CC1)c1ccccc1 (configuration not stated)	none
CCc1cc2cc(C)c(C)cc2nc1SCC(=O)Nc1cc(C)on1	none
NC(=O)c1cc(-c2csc(NCCc3ccccc3)n2)ccc1O	MOR-DOR ag 19 | OPRM1-D1 ag cf 20 | HTR5A ag counter inactive
O=C(CCn1nc(-c2ccc(Cl)cc2)ccc1=O)N1CCN(c2ccc(F)cc2)CC1	none
CNCc1cc(Br)c(OCC(=O)Nc2ccccc2OC)c(OC)c1	none
CCOc1ccc(NC(=O)CSc2nc3c([nH]c4ccccc43)c(=O)n2C)cc1	none
Nc1nc(SCc2ccc(Cl)cc2Cl)c2ncn(C3OC(CO)C(O)C3O)c2n1 (configuration not stated)	none
O=C(Nc1ncc(Cc2ccc(SC(F)F)cc2)s1)c1ccc(OC(F)F)cc1	MOR-DOR ag 19 | OPRM1-D1 ag cf inactive | HTR5A ag counter inactive
CCOC(=O)C1(CCOc2ccccc2)CCN(Cc2ccc(O)c(Cl)c2)CC1	none
CC(=O)C1CCC2C3CC=C4CC(SC(=N)N)CCC4(C)C3CCC12C (configuration not stated)	MOR-DOR ag 42 | OPRM1-D1 ag cf 79 | HTR5A ag counter inactive
O=C(N/N=C/c1c(O)ccc2ccccc12)c1ccc(Br)o1	MOR-DOR ag 24 | OPRM1-D1 ag cf inactive | HTR5A ag counter inactive
CCc1ccc(C(=O)NNC(=O)CN2C(=O)NC(CC)(c3ccccc3)C2=O)cc1 (configuration not stated)	none
O=P(CCCCCCCCCP(=O)(c1ccccc1)c1ccccc1)(c1ccccc1)c1ccccc1	MOR-DOR ag 21 | OPRM1-D1 ag cf inactive | HTR5A ag counter inactive
Cc1cccc(-n2nc(C(=O)c3ccco3)cc(-c3nc4ccccc4[nH]3)c2=N)c1	MOR-DOR ag 31.1 | OPRM1-D1 ag cf inactive | HTR5A ag counter inactive
CCOC(=O)c1nnn(CC(=O)N2N=C(c3cc(C)ccc3C)CC2c2ccc(OC)cc2)c1C(=O)OCC (configuration not stated)	MOR-DOR ag 20 | OPRM1-D1 ag cf inactive | HTR5A ag counter 62
O=C(CNC(=O)c1ccccc1)OCCCOC(=O)CNC(=O)c1ccccc1	none
COc1ccc(CN2CCc3c([nH]c4ccccc34)C2)cc1Br	none
O=C(CSc1ccc(Cl)cc1)Nc1ccc(-c2nc3ccccc3[nH]2)cc1	HTR5A ag ctr 12.6, MOR-DOR ag 32.1 | OPRM1-D1 ag cf 171.3 | HTR5A ag counter inactive
Cn1c(=O)c2c(ncn2CC(COCc2ccc(Cl)cc2)OCc2ccc(Cl)cc2)n(C)c1=O (configuration not stated)	none
CC[n+]1c(/C=C/N(C)c2ccccc2)n(-c2ccccc2)c2ccc(-c3nc4ccccc4s3)cc21	HTR5A ag ctr 9.9, MOR-DOR ag 21.7 | OPRM1-D1 ag cf inactive | HTR5A ag counter inactive
CCN1C(=O)[C@H]2[C@@H](c3ccc(-c4ccc(F)cc4)cc3)N[C@@](C)(C(=O)OC)[C@H]2C1=O	none
Cc1nc2nc(C)n(CCN3CCOCC3)c(=O)c2c(-c2cccc([N+](=O)[O-])c2)c1C(=O)CCCCCCCCCCN1CCC(c2ccccc2)(c2ccccc2)CC1	MOR-DOR ag 26 | OPRM1-D1 ag cf 131 | HTR5A ag counter inactive
CCOc1ccc(Nc2c3ccccc3nc3ccccc23)cc1	MOR-DOR ag 20 | OPRM1-D1 ag cf 37 | HTR5A ag counter inactive
c1ccc2c(c1)nc(N1CCCCC1)c1ccccc12	none
CCOC(=O)C1(CCCc2ccccc2)CCN(Cc2cnn(C)c2)CC1	MOR-DOR ag 98 | OPRM1-D1 ag cf 115 | HTR5A ag counter inactive
CC(C(=O)NC(C)(C)C)N(C(=O)CS(=O)CC(=O)Nc1ccc(F)cc1)C1CCCC1 (configuration not stated)	none
O=C(CCNC(=O)c1ccco1)Nc1ccc(OC(F)F)cc1	none

Assay outcomes deposited in PubChem by The Scripps Research Institute Molecular Screening Center.
